Bioassay records deposited in PubChem BioAssay by several laboratories.
NR3A LBD binder = binders of NR3A ligand-binding domain, primary screen, biophysical, differential scanning fluorimetry, uHTS; 340,000 compounds, 2.5% hits; Glutamate receptor ionotropic, NMDA 3A (GRIN3A) ligand-binding domain; Tm shift relative to glycine control, % at 25 µM; NR3A LBD differential scanning fluorimetry, Tm shift; 0% = protein alone, 100% = glycine-bound protein;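 active means melting temperature shift of at least 10% of the positive control shift, at one fixed dose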
rCAG RNA binder = binders of r(CAG) RNA repeats, primary screen, biochemical, fluorescence | r(CAG) RNA repeat, TO-PRO-1 dye displacement fluorescence | inhibition, % at 3 µM | 370,000 compounds, 1.3% hits | AID 651821, 2012;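 active means inhibition above the plate cutoff, the mean of all test compounds on that plate plus 3 SD, cut at about 35% in these data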;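 further: 0% = DMSO alone and 100% = 100 µM mitoxantrone as full dye displacement; higher means more dye released from RNA so lower well fluorescence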
MPTP inh = mitochondrial permeability transition pore inhibitors, primary screen, biochemical, isolated mouse mitochondria, absorbance; Ca2+ swelling absorbance, 30 min; inhibition, % at 10 µM; 360,000 compounds, 1.4% hits;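 active means inhibition of 50% or more, scaled per plate between neutral and stimulator controls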;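 further: 0% = DMSO wells given calcium and 100% = 1 mM EGTA wells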
Myeloid diff 2 = induction of myeloid progenitor differentiation, primary screen, cell-based, flow cytometry, MLPCN library. calls only at 10 µM. ER-HoxA9 myeloid progenitors, lysozyme-GFP differentiation. AID 624256, 2012. 360,000 compounds, 1% hits;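 active means normalized GFP-positive differentiation at or above the plate's own cutoff, the solvent-only control mean plus 3 SD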;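 further: cells exposed to compound for four days before flow analysis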
FAS-TE inh = FAS thioesterase domain inhibitors, primary screen, biochemical, fluorescence intensity, uHTS. Fatty acid synthase (Homo sapiens), P49327. recombinant FAS-TE, OMFH fluorogenic substrate, fluorescence endpoint. inhibition, % at 15 µM. 360,000 compounds, 0.67% hits;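 active means compounds whose normalised, plate-corrected inhibition of enzyme fluorescence in the single-dose primary screen is 50% or more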;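 further: 0% = DMSO with enzyme and 100% = substrate without enzyme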
rCAG binder conf = small molecules binding CAG repeat RNA – biochemical, fluorescence, confirmation; 4,300 compounds, 70% hits; r(CAG) RNA repeat, TO-PRO-1 dye displacement fluorescence; inhibition, % at 3 µM; shares compounds with rCAG RNA binder; AID 652065, 2013;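 active means inhibition above a per-plate cutoff, the mean inhibition of sample wells plus 3 SD, cut at about 35% in these data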;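 further: loss of TO-PRO-1 fluorescence as compound displaces dye from 1x1 AA loop RNA; 0% = DMSO only wells and 100% = 100 µM mitoxantrone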
DNA CAG counter = displacement of TO-PRO-1 from CAG DNA duplex, counter-screen for rCAG RNA repeat binder project, biochemical, fluorescence, TO-PRO-1 dye, d(CAG) DNA oligo; shares compounds with rCAG RNA binder; d(CAG) DNA oligo TO-PRO-1 dye displacement; inhibition, % at 3 µM; 4,300 compounds, 94% hits; AID 652068, 2013;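 active means inhibition above its plate's cutoff, the mean test-well inhibition plus 3 SD, cut at about 4.8% in these data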;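 further: 0% = DNA dye mix with DMSO and 100% = 100 µM mitoxantrone; hits displace the dye from DNA and so lower well fluorescence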
DNA CAG DR = inhibitors of DNA CAG/GTC TO-PRO-1 complex, dose response, counter-screen for rCAG RNA repeat binder project, biochemical, fluorescence, TO-PRO-1 dye. 250 compounds, 20% hits. DNA CAG/GTC duplex TO-PRO-1 dye displacement fluorescence. IC50, µM. shares compounds with rCAG RNA binder; in the data active means IC50 below about 10 µM
* hit, by the source's call; i = inactive; u = inconclusive; x = no result given. Only some compounds are listed: those with a hit (about 5.7% of all), similar ones and a draw of the others.

SMILES	NR3A LBD binder	rCAG RNA binder	MPTP inh	Myeloid diff 2	FAS-TE inh	rCAG binder conf	DNA CAG counter	others
COc1ccc(-c2csc(NC(=O)c3ccc(N4C(=O)CCC4=O)cc3)n2)cc1	1	1	-3	i	2	x	x
Cc1ccc(C(=O)CCC(=O)Nc2ccc(Cl)c(S(=O)(=O)Nc3cccc(Cl)c3)c2)cc1	24*	35*	11	i	22	35*	12*
Clc1ccc(Nc2nnc(-c3ccc4c(c3)OCO4)o2)cc1	x	2	x	x	x	x	x
O=C1CN(C(=O)COC(=O)CCc2ccccc2O)c2ccccc2N1	-2	3	-2	i	-4	x	x
CN1OC[C@@H]2CN[C@H](c3ccc(N4CCCCC4)cc3)C[C@@H]21	x	4	x	x	x	x	x
C=CCOC(=O)C1=C(C)N=c2sc(=C3C(=O)N(CC(=O)O)c4ccccc43)c(=O)n2C1c1ccc(OC)cc1 (configuration not stated)	x	48*	x	x	x	75*	41*
CCOC(=O)C1CCCN(C/C(O)=C(\C#N)c2nc(-c3ccc(Cl)cc3)cs2)C1 (configuration not stated)	1	35*	8	i	4	58*	17*
Cc1nn(C)c(C)c1CN(C(=O)C1CCC(=O)N(C2CCCCCC2)C1)C(C)C (configuration not stated)	-1	-5	-1	i	-2	x	x
CCOC(=O)C1=C(C)N=c2s/c(=C/c3ccc(OCC(=O)O)c(OC)c3)c(=O)n2C1c1ccc(Cl)cc1 (configuration not stated)	3	44*	6	i	-10	54*	16*
Cc1ccc(S(=O)(=O)N2[C@H](c3ccc(Cl)cc3)CC(=O)[C@@H]3CN(S(=O)(=O)c4ccccc4C)[C@H](c4ccc(Cl)cc4)C[C@@H]32)cc1	x	15	20	u	18	x	x
Cc1nc(C(F)(F)F)nc(Nc2ccc(Br)cc2)c1C#N	2	0	0	i	-3	x	x
N#C/C(=N\Nc1ccc(Cl)c(Cl)c1)C(=O)C1CC1	12*	52*	48	i	19	55*	17*
Cc1ccc(-c2nc3ccc(Cl)cn3c2Cc2cccc(Cl)c2)cc1	x	59*	1	i	16	42*	10*
O=C(C(=O)N1CCC(CNC(=O)c2cccnc2Cl)CC1)c1cc2ccccc2o1	x	1	x	x	x	x	x
CC(C)[C@@H]1CC[C@@H](C)C[C@H]1O	x	2	0	i	-6	x	x
COC(=O)C1=C(C)N(Cc2cccc(C(F)(F)F)c2)C(=NCC2CC2)NC1c1ccc(F)cc1 (configuration not stated)	x	8	x	x	x	x	x
COc1cc([N+](=O)[O-])cc(/C=N/NC(=O)C(C)Nc2ccccc2C)c1O (configuration not stated)	-5	36*	0	i	37	29	10*
Cc1cc2nc(-c3ccco3)c(Cc3ccccc3C(F)(F)F)n2c(C)c1Br	x	47*	-2	i	23	37*	14*
O=C1CC/C=C\C[C@@H](CC(=O)N(CCO)Cc2ccccc2)C(=O)NC[C@@H](c2ccccc2)O1	1	-6	1	i	-15	x	x
COc1ccc(-c2c/c(=N\c3nc(-c4ccccc4)c(C)s3)c3ccccc3o2)cc1O	15*	39*	4	x	21	34	15*
CCN(CC)S(=O)(=O)c1ccc(NC(=O)COC(=O)c2cc(S(=O)(=O)Nc3ccc(OC)cc3)ccc2O)cc1	21*	36*	17	i	16	61*	26*
Cc1nn(C)cc1CNCc1c(C(=O)N2CCCCC2)nc2c(C)cccn12	-1	-3	0	x	-2	x	x
O=C(O)/C=C/c1cn(-c2ccccc2)nc1-c1cc2ccccc2o1	-1	67*	3	i	6	73*	26*	DNA CAG DR=i
NCc1csc(NC(=O)Nc2cccc(C(F)(F)F)c2)n1	x	53*	4	i	-10	51*	11*	DNA CAG DR=>30
COc1cc(/C=C2\C(=N)N3N=C(S(C)(=O)=O)SC3=NC2=O)ccc1OCCOc1ccccc1C	7	40*	2	i	13	91*	76*
SMILES	NR3A LBD binder	rCAG RNA binder	MPTP inh	Myeloid diff 2	FAS-TE inh	rCAG binder conf	DNA CAG counter	others
CC(Oc1ccc(Br)cc1)C(=O)Nc1ccc(S(=O)(=O)Nc2nccs2)cc1 (configuration not stated)	3	52*	0	i	3	34	9.4*
COc1cc(C(=O)NC(=S)Nc2ccc(Cl)c(C(=O)O)c2)cc(OC)c1OC	-2	12	-3	i	-4	x	x
COc1ccccc1/C=C/C(=O)Nc1ccc(S(=O)(=O)Nc2cc(C)on2)cc1	-10	53*	0	i	-4	48*	12*
O=C(O)C1CCCN1c1nc(-c2ccc(Cl)c(Cl)c2)cc(C(F)(F)F)n1 (configuration not stated)	3	44*	1	i	8	43*	12*	DNA CAG DR=>30
CCc1ccc(N=C2NC(=O)/C(=C/c3cc(OC)c(O)c(OC)c3)S2)cc1	3	42*	2	i	5	40*	16*
COc1ccc(NC(=O)Nc2cccc3c2O[C@H](CN(C)S(=O)(=O)c2ccc(F)cc2)[C@@H](C)CN([C@H](C)CO)C3=O)cc1	-1	0	0	i	2	x	x
CCOC(=O)C1CCN(C(=O)Cn2nc(C)n3c(cc4cc(C)ccc43)c2=O)CC1	-3	-1	2	i	-5	x	x
Cc1cc(C)cc(NC(=O)C2CCN(S(=O)(=O)c3ccc4c(c3)NC(=O)C(C)S4)CC2)c1 (configuration not stated)	3	9	2	i	15	x	x
CCOC(=O)Cc1csc(NS(=O)(=O)c2ccc3c4c(cccc24)C(=O)N3CC)n1	-4	56*	-8	i	9	47*	13*
COCCCNS(=O)(=O)c1cc2c3c(c1)C(C)C(=O)N3CCC2 (configuration not stated)	0	3	-1	i	-8	x	x
Cc1cc(C=C2C(=O)c3ccccc3C2=O)c(C)n1-c1cccc(C(=O)O)c1	1	56*	1	i	-7	51*	15*
Cc1ccc(S(=O)(=O)Nc2ccc3ccccc3c2[N+](=O)[O-])cc1	-14	61*	26	i	3	52*	18*
